# According to PubChem BioAssay (NCATS):
# Where “and” joins values, the source holds several entries; their conditions need not be identical. Equal values may be shown once. Results filed as inconclusive are left out. A call without a number means that no potency is given here. Calls of active or inactive are those of the source. Unless noted, calls come from the whole dose curve; as a rule, active = well fitted curve in the direction sought with a large enough effect; inconclusive = small, poorly fitted or top-dose-only effect, or another doubt; inactive = no such curve, though single readings can be large; an effect the other way counts as inactive or inconclusive.
# Experiments:
# [1] = target: Luciferin 4-monooxygenase (Photinus pyralis) (UniProt P08659); assay: Biochemical firefly luciferase enzyme assay for NPC (AID 624030);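 note: purified P. pyralis luciferase at 10 nM with luciferin and ATP substrate; nearly all actives have a fitted effect of over 70% in size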
# Luciferin 4-monooxygenase (Photinus pyralis), sequence (P08659 whole entry, looked up): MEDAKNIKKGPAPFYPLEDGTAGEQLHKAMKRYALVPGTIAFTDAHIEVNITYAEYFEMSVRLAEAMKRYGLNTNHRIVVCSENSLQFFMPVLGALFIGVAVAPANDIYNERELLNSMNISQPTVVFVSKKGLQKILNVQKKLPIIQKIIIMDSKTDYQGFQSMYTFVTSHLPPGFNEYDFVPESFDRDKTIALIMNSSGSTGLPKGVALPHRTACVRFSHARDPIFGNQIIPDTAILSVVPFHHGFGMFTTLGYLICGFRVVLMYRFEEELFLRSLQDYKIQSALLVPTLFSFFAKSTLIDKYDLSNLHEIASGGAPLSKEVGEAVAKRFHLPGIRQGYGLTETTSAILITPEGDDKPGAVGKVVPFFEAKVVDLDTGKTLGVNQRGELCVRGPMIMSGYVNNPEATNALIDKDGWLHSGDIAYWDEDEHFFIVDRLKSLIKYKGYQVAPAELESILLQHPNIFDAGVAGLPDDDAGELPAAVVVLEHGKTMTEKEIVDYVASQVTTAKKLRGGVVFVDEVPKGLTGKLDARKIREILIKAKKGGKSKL
# Procedure, shortened: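 Purified P. pyralis luciferase at 10 nM in 50 mM Tris Acetate (final), luminescence read within 5 minutes of enzyme addition to compounds. Activity normalised to PTC124 versus DMSO; concentration-response curves classed by r2, magnitude and activity.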
# [2] = S16 Schwann cell viability assay (CellTiter-Glo assay) (AID 624031); note: nearly all actives have a fitted effect of over 70% in size; note: potency is the fitted concentration of half-maximal effect
# Procedure, shortened: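 Native S16 rat Schwann cells, 500-750 cells/well in DMEM with 10% FBS, dosed with compound after overnight culture and incubated 24h at 37 degree Celsius/5% CO2. Viability by CellTiter-Glo luminescence; % activity normalized to no-cell wells and DMSO-treated cells.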
# [3] = S16 Schwann cell PMP22 intronic element firefly luciferase assay (AID 624032); note: nearly all actives have a fitted effect of over 30% in size; note: potency is the fitted concentration of half-maximal effect
# Procedure, shortened: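 Rat S16 Schwann cells stably carrying firefly luciferase driven by a PMP22 intronic element, in 10% FBS, treated 24 h at 37 C. ONE-Glo luminescence normalized to PTC124 control and DMSO (0%); curves classed by r2, magnitude and activity.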
# [4] = qHTS of Trypanosoma Brucei Inhibitors: LOPAC Validation (AID 624147)
# Procedure, shortened: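 Luminescent Kinase-Glo Plus end-point after 45 min room-temperature reaction of T. brucei pyruvate kinase started with 130 uM ADP (final). Buffer TEA 50 mM pH 7.2 with KCl, MgCl2, BSA, Tween-20; titration-based qHTS with fitted concentration-effect curves.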
# [5] = target: Glucagon-like peptide 1 receptor (Homo sapiens) (UniProt P43220); assay: qHTS of GLP-1 Receptor Agonists: LOPAC Validation (AID 624148);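 note: higher luminescence signal means agonism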
# Glucagon-like peptide 1 receptor (Homo sapiens), sequence (P43220 whole entry, looked up): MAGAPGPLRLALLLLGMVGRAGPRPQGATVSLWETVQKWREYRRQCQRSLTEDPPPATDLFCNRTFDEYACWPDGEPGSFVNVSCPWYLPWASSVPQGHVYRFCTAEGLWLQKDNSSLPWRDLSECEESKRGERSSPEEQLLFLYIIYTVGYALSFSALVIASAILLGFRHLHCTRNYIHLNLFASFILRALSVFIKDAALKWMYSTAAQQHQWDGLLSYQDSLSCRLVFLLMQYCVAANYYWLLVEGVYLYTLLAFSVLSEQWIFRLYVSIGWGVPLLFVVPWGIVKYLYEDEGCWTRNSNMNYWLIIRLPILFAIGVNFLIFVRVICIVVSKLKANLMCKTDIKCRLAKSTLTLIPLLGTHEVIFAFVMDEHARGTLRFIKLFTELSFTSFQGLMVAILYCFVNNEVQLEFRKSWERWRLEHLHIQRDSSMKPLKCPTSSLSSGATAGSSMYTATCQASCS
# Procedure, shortened: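 HEK293 cells stably co-expressing GLP-1R and a cAMP-responsive luciferase reporter, plated 12 hours before compound, then incubated 4-6 hr at 37 deg C. Luminescence read 12 min after detection reagent.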
# [6] = qHTS of Nrf2 Activators: LOPAC Validation (AID 624149)
# Procedure, shortened: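 AREc32_Fluc cells, 1000/well, OPTI-MEM + 5% FBS, o/n 37 deg C 5% CO2; compound pin-transfer, 24 hr 37 deg C; Steady-Glo 30 min RT, luminescence read.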
# [7] = HTS Assay for Allosteric Antagonists of the Human D2 Dopamine Receptor: Hit Validation in HTRF (AID 624455)
# Procedure, shortened: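 HTRF read-out; cells stably expressing D1 receptor; hits scored for inhibition of D1-mediated response. Primary screen: calcium flux, force-coupled inducible Hek293 Trex D2 line, antagonism vs EC80 dopamine.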
# [8] = target: Voltage-gated inwardly rectifying potassium channel KCNH2 (Homo sapiens) (UniProt Q12809); assay: qHTS Assay for Small Molecule Inhibitors of the Human hERG Channel Activity (AID 588834);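 note: lower thallium flux fluorescence means stronger hERG block; nearly all actives have a fitted effect of over 50% in size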; note: potency is the fitted concentration of half-maximal effect
# Voltage-gated inwardly rectifying potassium channel KCNH2 (Homo sapiens), sequence (Q12809 whole entry, looked up): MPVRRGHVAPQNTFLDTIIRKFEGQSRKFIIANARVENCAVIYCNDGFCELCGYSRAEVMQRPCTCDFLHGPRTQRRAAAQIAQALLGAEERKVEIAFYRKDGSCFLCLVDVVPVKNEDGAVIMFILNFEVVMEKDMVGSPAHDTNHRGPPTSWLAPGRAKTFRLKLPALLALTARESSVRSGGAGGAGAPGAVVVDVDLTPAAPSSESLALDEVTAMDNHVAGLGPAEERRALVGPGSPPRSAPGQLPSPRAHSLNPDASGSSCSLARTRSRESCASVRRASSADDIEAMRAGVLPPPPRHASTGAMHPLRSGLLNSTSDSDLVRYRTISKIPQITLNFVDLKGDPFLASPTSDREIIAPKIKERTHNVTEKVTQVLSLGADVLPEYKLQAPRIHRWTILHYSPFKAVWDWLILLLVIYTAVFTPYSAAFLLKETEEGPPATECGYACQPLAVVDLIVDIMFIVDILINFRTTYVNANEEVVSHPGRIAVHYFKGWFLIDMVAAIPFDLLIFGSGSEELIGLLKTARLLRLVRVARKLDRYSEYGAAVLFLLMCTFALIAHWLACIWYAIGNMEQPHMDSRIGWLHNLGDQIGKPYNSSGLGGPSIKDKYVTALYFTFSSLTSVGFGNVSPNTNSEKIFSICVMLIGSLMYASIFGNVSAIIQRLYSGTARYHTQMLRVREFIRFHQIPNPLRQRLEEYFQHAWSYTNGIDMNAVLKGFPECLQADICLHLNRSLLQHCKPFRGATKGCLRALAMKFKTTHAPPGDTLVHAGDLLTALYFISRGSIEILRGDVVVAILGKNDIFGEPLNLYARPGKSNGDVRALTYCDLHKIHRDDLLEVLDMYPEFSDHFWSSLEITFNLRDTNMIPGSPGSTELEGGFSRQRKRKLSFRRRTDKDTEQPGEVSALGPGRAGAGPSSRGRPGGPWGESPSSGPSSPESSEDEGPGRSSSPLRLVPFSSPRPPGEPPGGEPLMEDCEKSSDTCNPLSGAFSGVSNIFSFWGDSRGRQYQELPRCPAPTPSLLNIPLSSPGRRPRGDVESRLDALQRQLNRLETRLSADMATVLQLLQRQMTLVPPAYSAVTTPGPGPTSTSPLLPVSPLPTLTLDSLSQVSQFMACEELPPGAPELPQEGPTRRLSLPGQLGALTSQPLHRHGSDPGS
# Procedure, shortened: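 In hERG-transduced U2OS cells, dye-loaded for 1 hr at room temperature in dark, test compounds incubated 10 min at 37 °C before thallium stimulation. AC50 values derived by Hill modelling of concentration-response.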
# [9] = qHTS assay for small molecule agonists of the antioxidant response element (ARE) signaling pathway (AID 651741; active = well fitted activation curve with a large enough effect in the signal ratio; the % refers to the signal ratio; note: potency is the fitted concentration of half-maximal effect)
# Procedure, shortened: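 HepG2 ARE-bla reporter cells, 2,000/well; 5 h settle at 37 C/5% CO2; compound pin transfer (23 nL, DMSO); 16 h at 37 C; LiveBLAzer B/G FRET substrate, 2 h RT; fluorescence intensity read.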
# [10] = qHTS assay for small molecule activators of the nuclear factor-kappa B (NF-kB) signaling pathway (AID 651749; active = well fitted activation curve with a large enough effect in the signal ratio; the % refers to the signal ratio); conditions: NF-kB-bla ME-180 cells, beta-lactamase FRET ratio, 16 h; stronger effect = higher value
# Procedure, shortened: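 NF-kB-bla ME-180 cells, 2,000/well; 23 nL compound or DMSO pinned; 16 hr, 37C/5% CO2; beta-lactamase FRET read-out.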
# [11] = target: Glutaminase kidney isoform, mitochondrial (Homo sapiens) (UniProt O94925); assay: qHTS for Inhibitors of Glutaminase (GLS): LOPAC Validation (AID 624146);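 note: glutamate product detected by oxidase and peroxidase coupled Amplex red fluorescence gain; nearly all actives have a fitted effect of over 60% in size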
# Glutaminase kidney isoform, mitochondrial (Homo sapiens), sequence (O94925 whole entry, looked up, canonical isoform): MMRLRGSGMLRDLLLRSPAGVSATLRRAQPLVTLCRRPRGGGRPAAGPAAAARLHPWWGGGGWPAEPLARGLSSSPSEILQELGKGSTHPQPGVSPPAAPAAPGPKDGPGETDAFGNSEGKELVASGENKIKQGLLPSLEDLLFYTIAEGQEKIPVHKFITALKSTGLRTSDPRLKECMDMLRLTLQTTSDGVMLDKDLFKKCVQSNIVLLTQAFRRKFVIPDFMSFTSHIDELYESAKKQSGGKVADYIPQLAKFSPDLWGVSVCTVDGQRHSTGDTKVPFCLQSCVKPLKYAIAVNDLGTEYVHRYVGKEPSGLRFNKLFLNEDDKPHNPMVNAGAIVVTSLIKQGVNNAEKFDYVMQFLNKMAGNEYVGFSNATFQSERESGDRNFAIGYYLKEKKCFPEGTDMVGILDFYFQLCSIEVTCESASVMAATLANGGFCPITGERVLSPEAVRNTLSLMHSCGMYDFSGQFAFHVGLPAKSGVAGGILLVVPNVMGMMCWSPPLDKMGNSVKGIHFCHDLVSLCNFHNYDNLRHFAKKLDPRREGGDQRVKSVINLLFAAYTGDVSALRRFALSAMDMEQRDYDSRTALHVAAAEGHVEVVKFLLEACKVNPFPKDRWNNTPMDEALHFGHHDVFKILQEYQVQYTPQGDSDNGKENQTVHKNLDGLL
# Procedure, shortened: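 Assay buffer: 45 mM KH2PO4 pH 8.2, 0.02% Tween-20. hKGA acts on L-glutamine (1 mM solution added); product glutamate is reported by an oxidase/peroxidase Amplex Red coupling, with fluorescence taken at baseline and 30 min.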
# [12] = S16 Schwann cell PMP22 intronic element beta-lactamase assay (AID 624044; calls by dose curve; note: nearly all actives have a fitted effect of over 15% in size)
# Procedure, shortened: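 Beta-lactamase reporter under a PMP22 intronic regulatory element in stable S16 rat Schwann cells; 24 h compound exposure. 460 nm blue signal normalized between DMSO (0%) and potassium clavulanate, with 535 nm FRET tracking viability; curves classed by r2 and response.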
# [13] = Cytotoxicity counterscreen for NFkB agonists and antagonists (AID 624476)
# [14] = qHTS Assay for Identification of Small Molecule Agonists for NFkB Signaling Pathway. (AID 624478);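 note: compounds tested together with TNF alpha at its EC50 of 10 pM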
# Procedure, shortened: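 Read-out: 460/530 nm emission at 405 nm excitation after 2 h LiveBLAzer loading; ME-180 NFkB-bla reporter cells exposed 5 h at 37 C to compounds with 10 pM TNF alpha final.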
# [15] = qHTS Assay for Identification of Small Molecule Antagonists for NFkB Signaling Pathway. (AID 624479; calls by dose curve;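 note: pathway stimulated with TNF alpha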)
# [16] = Cell Proliferation Assay against the TMD8 Cell Line (AID 651645); conditions: TMD8 DLBCL cell line proliferation/viability; at 46.1 µM (top of the series);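 note: cells exposed to compound for 48 h before reading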
# Procedure, shortened: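 TMD8 ABC DLBCL cells, 500 per well in phenol red-free RPMI with 5% FBS, were treated with compound by pin transfer and incubated 48 hours at 37C, 5% CO2. Viability was read by CellTiter-Glo luminescence, normalised to DMSO (100%) and 9.2 uM bortezomib (0%).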
# [17] = Cell Proliferation Assay against the HBL1 Cell Line (AID 651646); conditions: HBL1 DLBCL cells; at 46.1 µM (top of the series);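 note: cells exposed to compound for 48 h before reading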
# Procedure, shortened: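 HBL1, 500 cells/well, RPMI no phenol red + 5% FBS; cpd pinned, 48 h 37C/5% CO2; CellTiter-Glo, 15 min RT, luminescence. % activity: DMSO = 100%, bortezomib 9.2 uM final = 0%.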
# [18] = Cell Proliferation Assay against the TMD8 Cell Line (Caspase readout at 8 hrs) (AID 651713); note: potency is the fitted concentration of half-maximal effect
# Procedure, shortened: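 Apoptosis readout: caspase 3/7 luminescence (Caspase-Glo), 15 min RT. Cells: TMD8, 500/well, RPMI + 5% FBS, no phenol red. Exposure 8 h, 37C. % activity vs DMSO = 0, bortezomib 9.2 uM final = 100.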
# [19] = qHTS assay for small molecule activators of the p53 signaling pathway (AID 651743; active = well fitted activation curve with a large enough effect in the signal ratio, not every such curve was filed as active; the % refers to the signal ratio); conditions: HCT-116 p53RE-bla, beta-lactamase FRET ratio, 16 h; activation: stronger effect = higher value
# Procedure, shortened: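 Reporter: beta-lactamase driven by p53 response elements, stably integrated in HCT-116 cells. Cells seeded at 4,000/well, 5 h preincubation, compound (DMSO) 16 h at 37 C; B/G FRET substrate 2 h RT; fluorescence intensity read.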
# [20] = qHTS for Inhibitors of the vitamin D receptor (VDR): Hit Validation using a Texas Red Assay (AID 602201)
# Procedure, shortened: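 Fluorescence polarization with 1.5 uM VDR-LBD, LG19078 and 7 nM Texas Red (final). After 2 hours at ambient temperature, read at Ex 595 nm/Em 615 nm.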
smiles,measurement,setting,value
Fc1ccc(C(OCCN2CCN(CCCc3ccccc3)CC2)c2ccc(F)cc2)cc1,Potency,[1],inactive
same,Potency,[2],32.2 µM (active)
same,Potency,[3],28.7 µM (active)
same,outcome,[4],inactive
same,outcome,[5],inactive
same,outcome,[6],inactive
same,Potency,[7],inactive
O=c1oc2ccccc2c(O)c1C(CC(O)c1ccc(-c2ccc(Br)cc2)cc1)c1ccccc1 (stereo unspecified),Potency,[8],inactive
same,Potency,[9],27.3 µM (active)
same,activation,[10],-6.71% (inactive)
CCCN1CCC[C@@H]2Cc3nc(N)ncc3C[C@H]21,Potency,[8],inactive
same,Potency,[11],inactive
same,outcome,[4],inactive
same,outcome,[5],inactive
same,outcome,[6],inactive
COc1ccc(C(=O)c2c(C)n(CCN3CCOCC3)c3ccccc23)cc1,Potency,[8],inactive
same,Potency,[1],inactive
same,Potency,[12],inactive
same,Potency,[13],inactive
same,outcome,[14],inactive
same,Potency,[15],inactive
same,viability (% of control),[16],18.8%
same,"viability, percent of control",[17],50.4%
same,Potency,[18],26.4 µM (active)
CNCC(O)c1ccc(O)cc1 (stereo unspecified),Potency,[8],inactive
same,outcome,[4],inactive
same,outcome,[6],inactive
same,Potency,[7],inactive
same,Potency,[9],inactive
same,activation,[19],-2.83% (inactive)
same,activation,[10],-1.11% (inactive)
C[C@]12C/C(=C/O)C(=O)C[C@@H]1CC[C@@H]1[C@@H]2CC[C@@]2(C)[C@H]1CC[C@]2(C)O,Potency,[8],inactive
same,Potency,[1],inactive
same,Potency,[2],inactive
same,Potency,[12],inactive
same,Potency,[9],6.86 µM (active) and 7.5 µM (active)
same,activation,[19],23.1% (inactive)
O=C1NCN(c2ccccc2)C12CCN(CC1COc3ccccc3O1)CC2 (stereo unspecified),Potency,[8],6.31 µM (active) and 7.94 µM (active)
same,Potency,[1],inactive
same,Potency,[12],inactive
same,Potency,[11],inactive
same,outcome,[4],inactive
same,outcome,[5],inactive
same,outcome,[6],inactive
same,Potency,[7],inactive
c1ccc2c(c1)OCC(C1=NCCN1)O2 (stereo unspecified),Potency,[8],inactive
same,Potency,[1],inactive
same,Potency,[11],inactive
same,outcome,[4],inactive
same,outcome,[5],inactive
same,Potency,[7],inactive
Cc1cc(SCc2sc(-c3ccc(C(F)(F)F)c(F)c3)nc2C)ccc1OCC(=O)O,outcome,[20],inactive
same,outcome,[14],inactive
same,viability (% of control),[16],80.8%
same,"viability, percent of control",[17],93.2%
same,Potency,[18],inactive
same,Potency,[9],68.6 µM (active)
same,activation,[10],-3.79% (inactive)
NC(=Nc1ccccc1)Nc1ccccc1,Potency,[1],inactive
same,Potency,[12],inactive
same,Potency,[9],19.3 µM (active) and 18.8 µM (active)
CO[C@]12CC[C@@]3(C[C@@H]1[C@](C)(O)C(C)(C)C)[C@@H]1Cc4ccc(O)c5c4[C@@]3(CCN1CC1CC1)[C@H]2O5,Potency,[1],inactive
CCC(COC(=O)c1cc(OC)c(OC)c(OC)c1)(c1ccccc1)N(C)C (stereo unspecified),Potency,[1],inactive
same,Potency,[2],inactive
same,Potency,[3],inactive
same,Potency,[12],inactive
CC(=O)[C@H]1CC[C@H]2[C@@H]3CC[C@H]4C[C@H](O)CC[C@]4(C)[C@H]3C(=O)C[C@]12C,Potency,[1],inactive
same,Potency,[12],inactive
same,Potency,[11],inactive
same,outcome,[4],inactive
same,outcome,[5],inactive
same,outcome,[6],inactive
same,Potency,[7],inactive
